Measurements published in PubChem BioAssay (Tox21).
Records with an inconclusive call do not appear. Where a call stands in place of a potency, no number is given. Active and inactive are the calls of the source. Unless noted, calls follow the shape of the full dose curve.

System: not listed separately
Assay: Nuclear factor erythroid 2-related factor 2/antioxidant responsive element (Nrf2/ARE) small molecule agonists: luciferase reporter gene qHTS assay in human keratinocytes (AID 1919969); also: nearly all actives have a fitted effect of over 35% in size
Settings: KeratinoSens HaCaT ARE-luciferase, luminescence, 24 h; series mostly up to 92.4 µM

Row | SMILES | Potency
1 | CCOC=C(C(=O)OCC)C(=O)OCC | inactive
2 | CCC(=O)OCc1ccccc1 | inactive
3 | O=C1CC[C@H](C(=O)N2CCCCC2)N1 | inactive
4 | C=C1CC/C=C(\C)CC[C@@H]2[C@@H]1CC2(C)C | inactive
5 | COc1cc(S(N)(=O)=O)cc(C(=O)O)c1OC | inactive
6 | C1COCCO1 | inactive
7 | CC/C=C/CCO | inactive
8 | CC(=O)N1CCN(c2ccc(O)cc2)CC1 | inactive
9 | Cc1ncc(CO)c(CN)c1O | inactive
10 | CC(C)(C)c1ccc(CCC=O)cc1 | inactive
11 | CC1=C(O)C(=O)C(C)O1 (configuration not stated) | inactive
12 | CCOC(=O)[C@H](CCc1ccccc1)N[C@@H](C)C(=O)N1C(=O)N(C)C[C@H]1C(=O)O | inactive
13 | CCCCCCCCCCCCCCCCCC(=O)OCC(CC)CCCC (configuration not stated) | inactive
14 | NC(=O)Cc1cccc2ccccc12 | inactive
15 | Cc1cnccn1 | inactive
16 | O=Cc1ccc(Cl)cc1 | inactive
17 | CCCCCCCCCCC | inactive
18 | CCCCOC(=O)CCS | inactive
19 | COc1cc(C(=S)N2CCOCC2)cc(OC)c1OC | inactive
20 | CCCC(=O)Nc1ccc(O)c(C(C)=O)c1 | inactive

Row | SMILES | Potency
21 | COc1cc2c(Nc3ccc(Br)cc3F)ncnc2cc1OCC1CCN(C)CC1 | inactive
22 | CC(=O)c1ccc2c(c1)CCCC2 | inactive
23 | c1cnc2cc3c(cc2n1)C1CNCC3C1 | inactive
24 | O=Cc1ccc([N+](=O)[O-])cc1 | inactive
25 | CCC(=O)O[C@@H]1C[C@H]2CC[C@]1(C)C2(C)C | inactive
26 | CCNc1nc(N)nc(Cl)n1 | inactive
27 | CN(C)CCCNCCC#N | inactive
28 | O=C1CCN(c2ccccc2)N1 | inactive
29 | O=C(O)c1ccc(OCCN2CCCCC2)cc1 | inactive
30 | C=CC(C)(O)CC/C=C(/C)CCC=C(C)C (configuration not stated) | inactive
31 | Cc1cc(CCC(=O)OCCOCCOCCOC(=O)CCc2cc(C)c(O)c(C(C)(C)C)c2)cc(C(C)(C)C)c1O | inactive
32 | C1CCCC1 | inactive
33 | NS(=O)(=O)c1ccccc1OC(F)(F)F | inactive
34 | Clc1ccc2c(c1)Nc1ccccc1S2 | inactive
35 | CC(C)(O)C(=O)c1ccc(OCCO)cc1 | inactive
36 | C[Si](C)(C)O[Si](C)(C)O[Si](C)(C)C | inactive
37 | [Cl][Nd]([Cl])[Cl] | inactive
38 | O=C(Cn1ccnc1[N+](=O)[O-])NCc1ccccc1 | inactive
39 | O=C(O)CC(=O)O | inactive

Molecular target: Gonadotropin-releasing hormone receptor (Homo sapiens) (UniProt P30968)
Sequence (P30968 whole entry, looked up): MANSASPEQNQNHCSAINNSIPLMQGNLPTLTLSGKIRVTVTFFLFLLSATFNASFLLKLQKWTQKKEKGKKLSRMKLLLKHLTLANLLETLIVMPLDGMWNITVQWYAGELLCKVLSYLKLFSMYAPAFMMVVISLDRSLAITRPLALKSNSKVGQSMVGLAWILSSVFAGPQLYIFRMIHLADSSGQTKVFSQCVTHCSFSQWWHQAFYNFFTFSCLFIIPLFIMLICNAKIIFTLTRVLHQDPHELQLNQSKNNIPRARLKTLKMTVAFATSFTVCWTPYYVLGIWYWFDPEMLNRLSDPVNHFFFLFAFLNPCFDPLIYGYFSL
Assay: Human gonadotropin-releasing hormone receptor (GnRHR) small molecule agonists, calcium flux assay in GnRHR-HEK293 cells (AID 1920063); also: nearly all actives have a fitted effect of over 35% in size
Settings: calcium flux fluorescence, agonist mode; series mostly up to 57.6 µM
Procedure, shortened: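 Tox21-format agonist screen using human GnRHR-expressing HEK293 cells and a fluorescent calcium dye; kinetic 3-min fluorescence reading after compound addition, 15-point concentration series run in triplicate.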

Row | SMILES | Potency
40 | CCOC=C(C(=O)OCC)C(=O)OCC | inactive
41 | CCC(=O)OCc1ccccc1 | inactive
42 | O=C1CC[C@H](C(=O)N2CCCCC2)N1 | inactive
43 | C=C1CC/C=C(\C)CC[C@@H]2[C@@H]1CC2(C)C | inactive
44 | COc1cc(S(N)(=O)=O)cc(C(=O)O)c1OC | inactive
45 | C1COCCO1 | inactive
46 | CC/C=C/CCO | inactive
47 | CC(=O)N1CCN(c2ccc(O)cc2)CC1 | inactive
48 | Cc1ncc(CO)c(CN)c1O | inactive
49 | CC(C)(C)c1ccc(CCC=O)cc1 | inactive
50 | CC1=C(O)C(=O)C(C)O1 (configuration not stated) | inactive
51 | CCOC(=O)[C@H](CCc1ccccc1)N[C@@H](C)C(=O)N1C(=O)N(C)C[C@H]1C(=O)O | inactive
52 | CCCCCCCCCCCCCCCCCC(=O)OCC(CC)CCCC (configuration not stated) | inactive
53 | NC(=O)Cc1cccc2ccccc12 | inactive
54 | Cc1cnccn1 | inactive
55 | O=Cc1ccc(Cl)cc1 | inactive
56 | CCCCCCCCCCC | inactive
57 | CCCCOC(=O)CCS | inactive
58 | COc1cc(C(=S)N2CCOCC2)cc(OC)c1OC | inactive
59 | CCCC(=O)Nc1ccc(O)c(C(C)=O)c1 | inactive

Row | SMILES | Potency
60 | COc1cc2c(Nc3ccc(Br)cc3F)ncnc2cc1OCC1CCN(C)CC1 | inactive
61 | CC(=O)c1ccc2c(c1)CCCC2 | inactive
62 | c1cnc2cc3c(cc2n1)C1CNCC3C1 | inactive
63 | O=Cc1ccc([N+](=O)[O-])cc1 | inactive
64 | CCC(=O)O[C@@H]1C[C@H]2CC[C@]1(C)C2(C)C | inactive
65 | CCNc1nc(N)nc(Cl)n1 | inactive
66 | CN(C)CCCNCCC#N | inactive
67 | O=C1CCN(c2ccccc2)N1 | inactive
68 | O=C(O)c1ccc(OCCN2CCCCC2)cc1 | inactive
69 | C=CC(C)(O)CC/C=C(/C)CCC=C(C)C (configuration not stated) | inactive
70 | Cc1cc(CCC(=O)OCCOCCOCCOC(=O)CCc2cc(C)c(O)c(C(C)(C)C)c2)cc(C(C)(C)C)c1O | inactive
71 | C1CCCC1 | inactive
72 | NS(=O)(=O)c1ccccc1OC(F)(F)F | inactive
73 | Clc1ccc2c(c1)Nc1ccccc1S2 | inactive
74 | CC(C)(O)C(=O)c1ccc(OCCO)cc1 | inactive
75 | C[Si](C)(C)O[Si](C)(C)O[Si](C)(C)C | inactive
76 | [Cl][Nd]([Cl])[Cl] | inactive
77 | O=C(Cn1ccnc1[N+](=O)[O-])NCc1ccccc1 | inactive
78 | O=C(O)CC(=O)O | inactive

Molecular target: KiSS-1 receptor (Homo sapiens) (UniProt Q969F8)
Sequence (Q969F8 whole entry, looked up): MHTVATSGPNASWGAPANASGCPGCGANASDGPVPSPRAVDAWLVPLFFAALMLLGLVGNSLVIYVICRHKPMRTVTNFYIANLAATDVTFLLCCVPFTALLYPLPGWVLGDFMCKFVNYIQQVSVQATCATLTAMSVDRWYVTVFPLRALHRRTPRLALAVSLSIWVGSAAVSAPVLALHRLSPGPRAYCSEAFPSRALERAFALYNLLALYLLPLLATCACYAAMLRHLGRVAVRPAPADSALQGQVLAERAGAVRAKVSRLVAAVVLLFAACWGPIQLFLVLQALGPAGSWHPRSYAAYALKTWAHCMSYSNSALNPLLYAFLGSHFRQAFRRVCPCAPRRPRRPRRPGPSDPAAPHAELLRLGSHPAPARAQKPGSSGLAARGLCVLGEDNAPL
Assay: Human kisspeptin (KISS1R) small molecule agonists, calcium flux assay in KISS1R-HEK293 cells (AID 1920064; active = well fitted activation curve with a large enough effect in the repeat runs)
Settings: KISS1R-HEK293, calcium flux fluorescence, agonist; series mostly up to 76.8 µM
Procedure, shortened: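 Intracellular calcium mobilization in KISS1R-HEK293 cells was recorded by fluorescence (Ex/Em 480/540) for 3 min following compound addition to cells pre-loaded 1 h with calcium dye.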

Row | SMILES | Potency
79 | CCOC=C(C(=O)OCC)C(=O)OCC | inactive
80 | CCC(=O)OCc1ccccc1 | inactive
81 | O=C1CC[C@H](C(=O)N2CCCCC2)N1 | inactive
82 | C=C1CC/C=C(\C)CC[C@@H]2[C@@H]1CC2(C)C | inactive
83 | COc1cc(S(N)(=O)=O)cc(C(=O)O)c1OC | inactive
84 | C1COCCO1 | inactive
85 | CC/C=C/CCO | inactive
86 | CC(=O)N1CCN(c2ccc(O)cc2)CC1 | inactive
87 | Cc1ncc(CO)c(CN)c1O | inactive
88 | CC(C)(C)c1ccc(CCC=O)cc1 | inactive
89 | CC1=C(O)C(=O)C(C)O1 (configuration not stated) | inactive
90 | CCOC(=O)[C@H](CCc1ccccc1)N[C@@H](C)C(=O)N1C(=O)N(C)C[C@H]1C(=O)O | inactive
91 | CCCCCCCCCCCCCCCCCC(=O)OCC(CC)CCCC (configuration not stated) | inactive
92 | NC(=O)Cc1cccc2ccccc12 | inactive
93 | Cc1cnccn1 | inactive
94 | O=Cc1ccc(Cl)cc1 | inactive
95 | CCCCCCCCCCC | inactive
96 | CCCCOC(=O)CCS | inactive
97 | COc1cc(C(=S)N2CCOCC2)cc(OC)c1OC | inactive
98 | CCCC(=O)Nc1ccc(O)c(C(C)=O)c1 | inactive

Row | SMILES | Potency
99 | COc1cc2c(Nc3ccc(Br)cc3F)ncnc2cc1OCC1CCN(C)CC1 | inactive
100 | CC(=O)c1ccc2c(c1)CCCC2 | inactive
101 | c1cnc2cc3c(cc2n1)C1CNCC3C1 | inactive
102 | O=Cc1ccc([N+](=O)[O-])cc1 | inactive
103 | CCC(=O)O[C@@H]1C[C@H]2CC[C@]1(C)C2(C)C | inactive
104 | CCNc1nc(N)nc(Cl)n1 | inactive
105 | CN(C)CCCNCCC#N | inactive
106 | O=C1CCN(c2ccccc2)N1 | inactive
107 | O=C(O)c1ccc(OCCN2CCCCC2)cc1 | inactive
108 | C=CC(C)(O)CC/C=C(/C)CCC=C(C)C (configuration not stated) | inactive
109 | Cc1cc(CCC(=O)OCCOCCOCCOC(=O)CCc2cc(C)c(O)c(C(C)(C)C)c2)cc(C(C)(C)C)c1O | inactive
110 | C1CCCC1 | inactive
111 | NS(=O)(=O)c1ccccc1OC(F)(F)F | inactive
112 | Clc1ccc2c(c1)Nc1ccccc1S2 | inactive
113 | CC(C)(O)C(=O)c1ccc(OCCO)cc1 | inactive
114 | C[Si](C)(C)O[Si](C)(C)O[Si](C)(C)C | inactive
115 | [Cl][Nd]([Cl])[Cl] | inactive
116 | O=C(Cn1ccnc1[N+](=O)[O-])NCc1ccccc1 | inactive
117 | O=C(O)CC(=O)O | inactive
